The list is not random: actives were taken first. Their share in the collection is about 11%.
BAZ2B block – inhibitors of human BAZ2B bromodomain | Q9UIF8 | actives 4.4% (n = 360,000) | AlphaScreen BAZ2B-H3K14Ac peptide displacement | AID 504333 | Potency, µM (series often up to 114 µM), for the others: top-dose activity change, negative = inhibition, actives largely listed as inhibitors; also: potency is read from the fitted curve at half-maximal effect; % is scaled to controls: 0 for no effect and ±100 for the full control effect; nearly all actives have a fitted effect of over 60% in size
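Protein-peptide AlphaScreen: BAZ2B 50 nM, b-H3K14Ac 50 nM, 1x PBS pH 7.4 + 0.01% Tween-20. Preincubation 30 min RT; cpd 30 min RT (top 110 uM); beads 20 min RT, light-protected.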
JMJD2A Tudor – inhibitors of human JMJD2A Tudor domain; actives 4.4% (n = 390,000); AlphaScreen JMJD2A-Tudor / H3K4me3 peptide binding; Potency, µM (series often up to 114 µM), inactives show top-dose activity change, negative = inhibition, actives largely listed as inhibitors; also: potency is read from the fitted curve at half-maximal effect; % is scaled to controls: 0 for no effect and ±100 for the full control effect; nearly all actives have a fitted effect of over 50% in size
G9a inh – inhibitors of human histone lysine methyltransferase G9a; Q96KQ7; G9a H3K9 monomethylation, AlphaScreen, 2 h; Potency, µM (titrated, usually from 102 µM), inactives show top-dose activity, negative = inhibition, usual class: inhibitors; actives 8.8% (n = 350,000); AID 504332; also: potency is read from the fitted curve at half-maximal effect; % is scaled to controls: 0 for no effect and ±100 for the full control effect; nearly all actives have a fitted effect of over 75% in size
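AlphaScreen detection with an anti-monomethyl H3K9 antibody quantified product after a 2 h room-temperature reaction containing 500 nM biotinylated H3K9 peptide, 20 µM SAM and 20 nM enzyme, which had been preincubated 15 min with compound.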
L3MBTL1 inh – L3MBTL1 (human) inhibition. AID 485360. AlphaScreen L3MBTL1–H3K9me1 peptide binding. Q9Y468. actives 0.66% (n = 230,000). Potency, µM (top dose mostly 57.1 µM), inactives show top-dose activity, negative = inhibition, hits mostly inhibitors; also: potency is read from the fitted curve at half-maximal effect; % is scaled to controls: 0 for no effect and ±100 for the full control effect; nearly all actives have a fitted effect of over 60% in size
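Displacement of a biotinylated histone H3(1-15) peptide monomethylated at Lys9 (75 nM) from L3MBTL1 (50 nM) was measured by AlphaScreen after a 30 min room-temperature compound incubation; cefsulodin titration served as intraplate control.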
PI5P4K alpha inh – blocks human PI5P4K alpha kinase activity; PI5P4Kalpha enzyme, ADP-Glo luminescence, 60 min; stronger effect = lower value; P48426; actives 1.2% (n = 330,000); max response, %; active = max response of -50% or lower; inconclusive = between -30% and -50%; inactive = -30% or higher; also: value at the top dose of about 77 µM; % is scaled to controls: 0 for no effect and ±100 for the full control effect
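Single end-point luminescence (ADP-Glo) quantified ADP from PI5P4Kalpha turnover; ATP 5 microM final, 1 h at RT, 0.1% CHAPS and 0.28 mM EGTA in HEPES pH 7.4.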
HP1b chromo inh – blocks HP1-beta chromodomain binding to methylated histone tails; P83916; AID 540317; actives 0.56% (n = 390,000); AlphaScreen HP1-beta / biotin-H3K9me3 peptide binding; Potency, µM (top dose mostly 114 µM), for the others: at the top dose activity change, negative = inhibition, actives largely listed as inhibitors; also: potency is read from the fitted curve at half-maximal effect; nearly all actives have a fitted effect of over 70% in size
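Compound inhibition of the preformed complex between 50 nM HP1-beta and 50 nM biotinylated H3K9me3 peptide was read by AlphaScreen. Buffer was PBS pH 7.4 with 0.01% Tween-20. Incubations ran 30 min at room temperature, with 10 ug/mL donor/acceptor beads.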
* hit, by the source's call; u = inconclusive; x = not tested or not shown; [ ] = remark or other dose. Unless noted, calls follow the shape of the dose curve; as a rule, active = well fitted inhibition curve with a large enough effect; inconclusive = small, poorly fitted or top-dose-only effect; inactive = no such curve, though single readings can be large or run the other way.

SMILES	BAZ2B block	JMJD2A Tudor	G9a inh	L3MBTL1 inh	PI5P4K alpha inh	HP1b chromo inh
Cc1ccc(-n2nnnc2-c2cnc3ccc(Cl)cc3c2-c2ccccc2)cc1	-3%	-31%	22%[0.0925 µM]	-7%	-1	5%
Cc1ccc(S(=O)(=O)NCC(Nc2cccc(Cl)c2)c2ccccc2)cc1 (configuration not stated)	-18%	-7%	u	x	x	41%
COc1ccccc1C(=O)Nc1nnc(S(=O)(=O)N2CCOCC2)s1	-5%	-1%	2%	x	2	49%
COc1ccc(S(=O)(=O)n2cnc3ccccc32)cc1OC	-7%	14%	71µM*	4%	-3	37%
CC(=O)N1CCc2[nH]c3ccc(C)cc3c2C1	56µM*	-30%	25%[2.33 µM]	-4%	0	1%
CC(=O)Nc1cccc(C(=O)/C=C/c2ccco2)c1	-2%	-12%	14µM*	-6%	-13	6%
COc1ccc(Br)cc1C1NC(c2ccc3c(c2)OCO3)=CC(c2ccccc2O)N1 (configuration not stated)	x	-24%[57.1 µM]	x	x	x	8%[57 µM]
Cc1ccc(C(=O)NCCc2c[nH]c3ccccc23)c(C)c1	50µM*	-26%	-44%	x	0	-8%
Cc1ccc(S(=O)(=O)N(C)c2cccc3cccnc23)cc1	x	-3%	x	x	x	x
CCCCC(=O)N1CCc2cc(OC)c(OC)cc2C1COc1ccc(OC)cc1 (configuration not stated)	u	-26%	-6%[59 µM]	x	x	9%
N#Cc1c(-c2cccnc2)c2c([nH]c1=O)-c1ccccc1OC2	6%	3%	u	5%	-59*	38%
COc1ccccc1-c1nn(CCC(=O)Nc2ccccc2)c2nc(C)cc(C)c12	-7%	-10%	1%[59 µM]	x	x	24%
Cc1ccc(NC(=O)c2oc3ccccc3c2NC(=O)c2cc3ccccc3o2)cc1	25%	-8%	32%[59 µM]	x	x	111%
CCCCOc1ccc(C(=O)N(Cc2nc(-c3ccc(Cl)cc3)no2)C(C)C)cc1	22%	-11%	27%[59 µM]	x	x	33%
CC(=O)OC[C@H]1O[C@@](COC(C)=O)(O[C@H]2O[C@H](COC(C)=O)[C@@H](OC(C)=O)[C@H](OC(C)=O)[C@H]2OC(C)=O)[C@@H](OC(C)=O)[C@@H]1OC(C)=O	x	x	8%[12.7 µM]	x	x	x
COc1ccc(C(=O)NNC(=O)C(=O)NC(C)c2ccccc2)cc1OC (configuration not stated)	-13%	-3%	6.3µM*	x	1	40%
NC(=S)NNC(=S)Nc1ccccc1	-16%	-26%	10µM*	-3%	-70*	u
CCOC(=O)c1scc(-c2ccccc2)c1S(=O)(=O)Nc1ccccc1OC	u	-24%	14µM*	x	x	-20%
CCN1C(=O)/C(=C/c2cn(-c3ccccc3)nc2-c2cccnc2)SC1=S	x	-26%	x	x	1	1%
COc1cc(/C=N/NC(=O)c2c(C)nc3ccc(Cl)cn23)cc(OC)c1OC	u	22µM*	x	-8%	-28	157%
O=S(=O)(Nc1cccnc1)c1cccc2ccccc12	x	-10%	x	x	x	10%
CCOCCCNC(=O)C(c1ccc(C)cc1)N(Cc1ccc2c(c1)OCO2)C(=O)c1ccccc1O (configuration not stated)	1%	-17%	-5%[59 µM]	x	x	20%
Cc1ccccc1CN1c2ccccc2-c2nc(SCC(=O)NCCc3ccccc3)ncc2S1(=O)=O	-1%	-5%	2%[59 µM]	x	x	23%
CC(C)Nc1ccc(-c2nc(-c3ccco3)no2)cc1[N+](=O)[O-]	-27%	2%	-36%[59 µM]	x	x	46%
O=C(c1ccc2c(c1)C(=O)N(Cc1ccco1)C2=O)N1CCOCC1	-20%	-3%	u	-3%	x	30%
SMILES	BAZ2B block	JMJD2A Tudor	G9a inh	L3MBTL1 inh	PI5P4K alpha inh	HP1b chromo inh
O=C(O)CCCC(=O)Nc1nc2n(n1)C(c1ccc(F)cc1)CC(c1ccc(Cl)cc1)N2 (configuration not stated)	50µM*	u	-44%[12.7 µM]	x	x	37%
O=C(COC(=O)Cc1ccc(F)cc1)Nc1ccc2[nH]c(=O)[nH]c2c1	-2%	-25%	50µM*	1%	-12	11%
Cc1cccc(-n2[nH]c3c4c(ccc3c2=O)C(=O)c2ccccc2C4=O)c1	u	-28%	14µM*	-9%	-11	-21%
O=C(CSCc1ccc(F)cc1)Nc1ccc(N2CCOCC2)cc1N1CCOCC1	-38%	-24%	-1%[12.7 µM]	4%	6	15%
c1ccc2c3c(cc(N4CCOCC4)c2c1)OC1(N2CCOCC2)CCCCC1O3 (configuration not stated)	u	u	-30%[59 µM]	28µM*	x	4%
COc1ccc(C(CCN2CCCC(C)C2)c2c(OC)cc(OC)c3c(C)cc(=O)oc23)cc1 (configuration not stated)	-2%	-28%	8%[59 µM]	x	0	10%
CCn1c2ccccc2c2cc(/C=C(/C#N)C(N)=S)ccc21	x	20µM*	x	x	-8	u
COc1ccc(C(C(=O)Nc2ccc(C(C)C)cc2)N(Cc2ccco2)C(=O)CC2NC(=O)NC2=O)cc1 (configuration not stated)	40µM*	-33%	8.9µM*	x	3	-2%
Cc1ccc(-c2nc3s/c(=C\c4ccco4)c(=O)n3n2)cc1	50µM*	50µM*	50µM*	u	x	-14%
O=C(CCCCn1c(=O)c2ccccc2n(Cc2ccccc2F)c1=O)NCc1ccccc1Cl	-6%	-14%	0%[59 µM]	x	x	2%
CC[C@H](C)/C=C/C1=CC2=C(Cl)C(=O)[C@@]3(C)OC(=O)C(C(=O)[C@H](C)[C@@H](C)O)=C3C2=CO1	x	56µM*	x	x	-81*	u
Cc1ccc(-c2cc(C(=O)Nc3ccc(S(=O)(=O)Nc4nccs4)cc3)c3ccccc3n2)c(C)c1	u	u	28µM*	-5%	u	u
O=C(CCS(=O)(=O)c1cccc2nsnc12)Nc1ccc(F)cc1	-1%	-21%	10µM*	x	x	3%
CC(C)NCCCCOc1cccc(Br)c1	50µM*	35µM*	28µM*	-1%	-8	26%
NC(=O)CC[C@H](NC(=O)c1ccc(F)cc1)C(=O)OCC(=O)Nc1c(F)c(F)c(F)c(F)c1F	2%	-7%	u	13%	13	40%
Cc1ccccc1C(=O)NCc1ccc2c(c1)CCN2C(=O)c1ccccc1	-3%	-17%	21%[59 µM]	x	x	9%
O=C(/C=C/c1ccco1)NC(=S)Nc1ccccn1	56µM*	79µM*	u	x	-10	-25%
O=C(Cc1cccs1)N/N=C/C=C/c1ccco1	45µM*	u	40µM*	u	-58*	28µM*
CCCC1O[C@@H]2C[C@H]3[C@@H]4CCC5=CC(=O)C=C[C@]5(C)[C@H]4[C@@H](O)C[C@]3(C)[C@]2(C(=O)CO)O1 (some centres not stated)	-2%	-22%	-15%[59 µM]	-9%	0	26%
Cc1nccn1CC(=O)N/N=C/c1cc(Br)cs1	-4%	-16%	11%[12.7 µM]	-2%	-2	2%

From PubChem
